# PI5P4Ka inh: inhibitors of human PI5P4K alpha; P48426; PI5P4Kalpha enzyme, ADP-Glo luminescence, 60 min; stronger effect = lower value; max response, %; 1.2% of 330,000 active; active means max response of -50% or lower; inconclusive means between -30% and -50%; inactive means -30% or higher; further: value at the top dose of about 77 µM; on the % scale 0 is the no-effect control and ±100 the full control effect
#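 Single end-point luminescence (ADP-Glo) quantified ADP from PI5P4Kalpha turnover; ATP 5 microM final, 1 h at RT, 0.1% CHAPS and 0.28 mM EGTA in HEPES pH 7.4.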
# HP1b binding inh: blocks HP1-beta chromodomain binding to methylated histone tails; AlphaScreen HP1-beta / biotin-H3K9me3 peptide binding; Potency, µM (titrated, usually from 114 µM), without a hit: at the top dose activity change, negative = inhibition, actives largely listed as inhibitors; 0.56% of 390,000 active; further: potency means the concentration at half of the fitted maximal effect; nearly all actives have a fitted effect of over 70% in size
# Target sequence (P83916 whole entry, looked up): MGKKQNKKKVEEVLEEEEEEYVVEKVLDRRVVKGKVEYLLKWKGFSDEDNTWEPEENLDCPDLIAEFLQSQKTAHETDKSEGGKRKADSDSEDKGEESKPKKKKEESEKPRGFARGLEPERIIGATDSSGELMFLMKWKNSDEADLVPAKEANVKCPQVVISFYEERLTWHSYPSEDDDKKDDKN
#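 Compound inhibition of the preformed complex between 50 nM HP1-beta and 50 nM biotinylated H3K9me3 peptide was read by AlphaScreen. Buffer was PBS pH 7.4 with 0.01% Tween-20. Incubations ran 30 min at room temperature, with 10 ug/mL donor/acceptor beads.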
# G9a inh-1: blocks human histone lysine methyltransferase G9a | AID 504332 | G9a H3K9 monomethylation, AlphaScreen, 2 h | 8.8% of 350,000 active | Potency, µM (top dose mostly 102 µM), without a hit: at the top dose activity, negative = inhibition, usual class: inhibitors; further: potency means the concentration at half of the fitted maximal effect; on the % scale 0 is the no-effect control and ±100 the full control effect; nearly all actives have a fitted effect of over 75% in size
#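 Step 1: enzyme (final 20 nM) with compound, 15 min RT. Step 2: substrate peptide 500 nM and SAM 20 uM, 2 h RT. Step 3: anti-H3K9me1 antibody and AlphaScreen beads, 10 min, then plate read.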
# JMJD2A Tudor inh: blocks the human JMJD2A Tudor domain; O75164; AlphaScreen JMJD2A-Tudor / H3K4me3 peptide binding; Potency, µM (series often up to 114 µM), for inactives: top-dose activity change, negative = inhibition, usual class: inhibitors; 4.4% of 390,000 active; AID 504339; further: potency means the concentration at half of the fitted maximal effect; on the % scale 0 is the no-effect control and ±100 the full control effect; nearly all actives have a fitted effect of over 50% in size
# PLK1 PBD inh: blocks phosphopeptide binding to human PLK1 polo-box domain. Plk1 PBD binding of FITC phosphopeptide, fluorescence polarization. 2.8% of 360,000 active. P53350. Potency, µM, without a hit: max response, negative = inhibition, hits mostly inhibitors; further: potency means the concentration at half of the fitted maximal effect; series mostly up to about 57 µM; on the % scale 0 is the no-effect control and ±100 the full control effect; nearly all actives have a fitted effect of over 65% in size
# Target sequence (P53350 whole entry, looked up, the tested form may be a part): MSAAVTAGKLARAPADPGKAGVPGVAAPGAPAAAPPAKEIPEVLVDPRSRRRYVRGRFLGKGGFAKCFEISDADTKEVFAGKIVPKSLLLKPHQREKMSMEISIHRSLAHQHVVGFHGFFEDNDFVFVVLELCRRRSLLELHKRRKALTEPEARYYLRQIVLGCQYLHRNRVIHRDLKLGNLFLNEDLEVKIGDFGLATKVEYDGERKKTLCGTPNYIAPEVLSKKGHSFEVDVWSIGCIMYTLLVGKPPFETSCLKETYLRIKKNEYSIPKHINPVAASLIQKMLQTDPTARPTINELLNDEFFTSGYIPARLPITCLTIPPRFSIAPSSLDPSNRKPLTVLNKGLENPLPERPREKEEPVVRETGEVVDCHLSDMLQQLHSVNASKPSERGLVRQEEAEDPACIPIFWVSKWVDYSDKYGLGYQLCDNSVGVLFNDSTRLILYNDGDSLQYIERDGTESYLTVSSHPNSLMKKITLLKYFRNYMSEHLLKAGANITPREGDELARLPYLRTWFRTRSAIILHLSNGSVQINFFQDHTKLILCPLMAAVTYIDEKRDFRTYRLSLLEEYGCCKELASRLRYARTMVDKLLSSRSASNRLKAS
# BAZ2B block: BAZ2B (human) inhibition. Q9UIF8. AlphaScreen BAZ2B-H3K14Ac peptide displacement. Potency, µM (top dose mostly 114 µM), inactives show at the highest dose activity change, negative = inhibition, actives largely listed as inhibitors. 4.4% of 360,000 active. AID 504333; further: potency means the concentration at half of the fitted maximal effect; on the % scale 0 is the no-effect control and ±100 the full control effect; nearly all actives have a fitted effect of over 60% in size
#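 AlphaScreen luminescence quantifies BAZ2B engagement of H3K14Ac peptide; the protein and biotinylated peptide are both at 50 nM final, buffer PBS pH 7.4 with 0.01% Tween-20, all steps at room temperature.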
# JMJD2E confirm: JMJD2E (human) demethylase inhibition, confirmation | shares compounds with JMJD2A Tudor inh | Recombinant JMJD2E, FDH-coupled NADH fluorescence (FDH is formaldehyde dehydrogenase) | Potency, µM (series often up to 56.8 µM), for the others: at the highest dose activity change, negative = inhibition, hits mostly inhibitors | 93% of 140 active
# FDH inh: counter-screen for JMJD2E inhibitors: Pseudomonas putida formaldehyde dehydrogenase. FDH enzyme assay, NADH fluorescence kinetic. shares compounds with JMJD2A Tudor inh. 10% of 140 active. Potency, µM (top dose mostly 56.7 µM), for the others: at the highest dose activity, negative = inhibition, actives largely listed as inhibitors
# G9a inh-2: confirmation of human histone methyltransferase G9a inhibitors | AID 588344 | shares compounds with JMJD2A Tudor inh | Potency, µM, actives largely listed as inhibitors | 89% of 370 active | G9a H3K9 monomethylation, AlphaScreen, 2 h; further: potency means the concentration at half of the fitted maximal effect; nearly all actives have a fitted effect of over 65% in size
# ADP-Glo counter: counter-screen for PI5P4K inhibitors: ADP-Glo detection interference, no enzyme. shares compounds with PI5P4Ka inh. ADP-Glo detection counter-screen, luciferase luminescence, no enzyme. Potency, µM (doses to about 76.9 µM), for inactives: top-dose activity change, negative = inhibition, most hits filed as inhibitors. 1,100 tested, under 10 active. AID 743285
# TbPYK confirm: confirmation of Trypanosoma brucei pyruvate kinase inhibitors | shares compounds with PLK1 PBD inh | recombinant TbPYK, Kinase-Glo ATP luminescence | Potency, µM (highest dose often 76.9 µM), for inactives: at the top dose activity change, negative = inhibition, actives largely listed as inhibitors | 67% of 890 active | AID 720569; further: potency means the concentration at half of the fitted maximal effect; on the % scale 0 is the no-effect control and ±100 the full control effect; nearly all actives have a fitted effect of over 70% in size
# TbPYK orthogonal: inhibits T. brucei pyruvate kinase in orthogonal ADP-Glo assay | shares compounds with PLK1 PBD inh | 62% of 890 active | Potency, µM (highest dose often 76.9 µM), inactives show at the top dose activity change, negative = inhibition, actives largely listed as inhibitors | recombinant TbPYK, ADP-Glo luminescence, 60 min | AID 720584; further: potency means the concentration at half of the fitted maximal effect; on the % scale 0 is the no-effect control and ±100 the full control effect; nearly all actives have a fitted effect of over 75% in size
# An asterisk follows results filed as active; ? = inconclusive; . = no result given; [ ] = another dose, or the depositor's remark. In the library only some 12% were active in any assay of this set; here they are far more common. Unless noted, the call rests on the fitted dose curve; in most records, active means well fitted curve in the direction sought with a large enough effect; inconclusive means small, poorly fitted or top-dose-only effect, or another doubt; inactive means no such curve, though single readings can be large; an effect the other way counts as inactive or inconclusive.
SMILES,PI5P4Ka inh,HP1b binding inh,G9a inh-1,JMJD2A Tudor inh,PLK1 PBD inh,BAZ2B block,ADP-Glo counter,others
CCCCNC(=O)C1(C)CCC(=O)N1c1cc(C(C)(C)C)nn1C (stereo not drawn),4,.,.,.,-4%,.,2%,
COc1ccc(-c2noc(-c3ccccc3NC(=O)c3cc(OC)c(OC)c(OC)c3)n2)cc1,.,25%,?,-1%,.,-1%,.,
O=C(CSc1cccc2cccnc12)N1CCCC1,?,?,?,?,3µM*,9%,.,JMJD2E confirm=32µM*;FDH inh=11µM*;TbPYK confirm=?;TbPYK orthogonal=?
Cc1cc2c(s1)c1cnn(Cc3cccc4cccnc34)c(=O)c1n2C,.,.,.,-24%,.,.,.,
Cc1nc(-c2ccc(Cl)cc2)sc1CCNC(=O)C(=O)Nc1ccccc1C#N,.,21%[57 µM],1%[59 µM],6%,.,1%,.,
CCOc1ccc(NC(=O)c2c(NC(=O)CN3CCCC3)sc3c2CCC3)cc1,5,16%,-12%,-15%,-1%,?,.,
O=C(COc1cccc2ccccc12)Nc1ccc(Cl)cc1C(=O)O,-54*,10%,79µM*,-27%,27µM*,-18%,-1%,
O=C(CSc1cn[nH]n1)Nc1cccc(C(=O)O)c1,-64*,18µM*,0.71µM*,8.9µM*,4.2µM*,-32%,.,G9a inh-2=1.3*;TbPYK confirm=14µM*;TbPYK orthogonal=35µM*
CCOC(=O)c1c(C)oc2c1c(C=NC1CCS(=O)(=O)C1)c(O)c1ccccc12 (stereo not drawn),5,17%,-137%,-15%,-3%,-1%,.,
COc1ccc(NC(=O)C2CC(=O)n3cnnc3S2)cc1 (stereo not drawn),-25,-66%,?,11µM*,?,-34%,.,G9a inh-2=0.18*
O=C1C2C3C=CC(C4CC34)C2C(=O)N1/N=C/c1ccc([N+](=O)[O-])s1 (stereo not drawn),-1,32%,26%[59 µM],-4%[57.1 µM],-24%,8%,.,
Cc1ccc(-c2csc(NC(=O)Cc3ccc(F)cc3)n2)o1,-56*,?,10µM*,-32%,24µM*,-33%,4%,
Cc1ccc(C(C)(C)C)cc1S(=O)(=O)N1CCC(C(=O)N2CCN(c3ccc(O)cc3)CC2)CC1,?,?,0.79µM*,-35%,-10%,10%,.,G9a inh-2=1.4*
COc1ccc(Nc2ccc(Cl)cc2)c(C(=O)O)c1,-52*,-9%,?,-31%,-3%,-35%,2%,
COc1ccc2oc(C(=O)Nc3ccc(N4CCOCC4)cc3)c(C)c2c1,-68*,-15%,50µM*,?,-11%,50µM*,-1%,
Nn1c(Nc2ccccc2)nc2sc3c(c2c1=O)CCCC3,-8,-10%,-8%,-28%,?,-15%,.,
O=c1c2ccccc2cnn1-c1nc2ccccc2[nH]1,-50*,36%,-11%,-19%,-27%,-10%,25µM*,
CCC1CCCCN1C(=O)Cn1nc([N+](=O)[O-])c(Cl)c1C (stereo not drawn),-50*,14%,20%[59 µM],-27%,-14%,-7%,-1%,
CC(C)c1ccc(N2C(=O)CC(Sc3ncn[nH]3)C2=O)cc1 (stereo not drawn),-24,-73%,1.3µM*,7.1µM*,27µM*,5%,.,JMJD2E confirm=5.6µM*;FDH inh=0.25µM*
O=C(O)c1ccc(N2CCN(Cc3ccc4c(c3)OCO4)CC2)c([N+](=O)[O-])c1,-1,?,-12%[2.33 µM],?,0%,-2%,.,
CS(=O)(=O)Nc1ccc(C2=NN(C(=O)c3ccco3)C(c3cccc(F)c3)C2)cc1 (stereo not drawn),-65*,16%,31%,-30%,-6%,.,0%,
Cc1ccc(CN2CCN(/N=C/c3ccccc3)CC2)cc1,6,?,?,?,1%,?,.,
CCOC(=O)CNC(=O)CSc1nnc(-c2ccccc2)n1Cc1ccco1,-10,50%,?,45µM*,-9%,-32%,.,G9a inh-2=4.5*;TbPYK confirm=2.2µM*;TbPYK orthogonal=1.4µM*
COc1ccc(OC)c(CN2CCN(C(=O)c3cccc4ccccc34)CC2)c1,.,22µM*,2.5µM*,10µM*,5%,40µM*,.,G9a inh-2=22*
O=C1NC[C@H](CCCCN2C[C@H](Cc3ccccc3)N(CCC3CCCCC3)C(=O)C2=O)N(CCc2ccc(O)cc2)C1=O,-2,.,.,.,-5%,.,.,
SMILES,PI5P4Ka inh,HP1b binding inh,G9a inh-1,JMJD2A Tudor inh,PLK1 PBD inh,BAZ2B block,ADP-Glo counter,others
O=C(Cn1c(C(F)(F)F)nc2ccccc21)N1CCCC1,5,29%,-8%,-17%,-8%,8%,.,
Cc1ccnc(NC(=S)N2CCN(c3cccc(C(F)(F)F)c3)CC2)c1,?,-13%[57 µM],1µM*,1µM*,-7%,20µM*,.,G9a inh-2=0.28*;TbPYK confirm=2.2µM*;TbPYK orthogonal=2.8µM*
OCCCCNc1cccc2ccccc12,.,-20%,?,?,-15%,?,.,G9a inh-2=5.6*
COc1ccc(Cc2nnc(SCC(=O)NC3CCCCC3)n2C)cc1,.,29%,?,-3%,-3%,-1%,.,G9a inh-2=10*
Cc1c(C=O)c2ccccn2c1C(=O)c1ccccc1Cl,5,13%,8%[2.33 µM],-14%,-11%,3%,.,
Cc1cccc(-n2c(SCC(N)=O)nc3c(c2=O)C2(CCCC2)Cc2ccccc2-3)c1,-56*,-28%,-11%,?,-10%,-36%,-4%,
CC(=O)NC(C)(c1ccccc1)c1nc(-c2ccc(F)c(Cl)c2)cs1 (stereo not drawn),22,.,.,.,-6%,.,.,
